From PubChem
DAX1 inh-1 = DAX1 (NR0B1) inhibitors on StAR promoter, primary screen, cell-based, luminescence, SF-1 (NR5A1), full-length DAX-1 | inhibition, % at 6.8 µM | AID 652010, 2013 | 370,000 compounds, 1.1% hits | HEK293T StAR-luciferase reporter, SF-1/DAX-1 repression relief;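 active = inhibition above the mean over all tested compounds plus 3 SD, cut at about 3.6% in these data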;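 also: 0% = DAX-1 cells with DMSO and 100% = cells lacking DAX-1 with DMSO; higher inhibition means more luminescence from relief of DAX-1 repression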
hgDAF12 agonist = H. glycines DAF-12 receptor agonists, primary screen, cell-based, luminescence, HEK293, GAL4 fusion, UAS-luciferase | 370,000 compounds, 1.8% hits | HEK293 GAL4-hgDAF12 UAS-luciferase reporter, agonist luminescence; normalized to butyrate control | activation, % at 6.8 µM | Nuclear hormone receptor DAF-12 (Heterodera glycines), GAL4 fusion;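 active = activation above a cutoff set at the mean of all screened compounds plus 3 SD, cut at about 10% in these data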;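 also: 0% = DMSO wells and 100% = sodium butyrate wells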
ssDAF12 agonist = S. stercoralis DAF-12 nuclear receptor activators, primary screen, cell-based, luminescence, HEK293, GRIP1 co-expression, lit1-tk-luc. Nuclear hormone receptor DAF-12 (Strongyloides stercoralis). HEK293 ssDAF-12/GRIP1 lit1-tk-luc reporter; % of 3 µM dafachronic acid response. activation, % at 6.8 µM. 370,000 compounds, 1% hits. AID 652126, 2013;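 active = activation above the mean over all tested compounds plus 3 SD, cut at about 0.9% in these data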;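 also: 0% = DMSO-only wells and 100% = 3 µM delta7-dafachronic acid wells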
hcDAF12 agonist = H. contortus DAF-12 nuclear receptor activators, primary screen, cell-based, luminescence, HEK293, lit1-tk-luc reporter; HEK293 hcDAF-12 lit1-tk-luc reporter; 0% DMSO, 100% Δ7-dafachronic acid; activation, % at 6.8 µM; 370,000 compounds, 1.4% hits;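 active = activation above the mean of all tested compounds plus 3 SD, cut at about 5.5% in these data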;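 also: 100% = response to 3 µM Δ7-dafachronic acid high control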
DAX1 inh-2 = DAX1 (NR0B1) inhibitors, primary screen, cell-based, HEK293, Gal4-DAX1, luciferase luminescence | HEK293 Gal4-DAX1 luciferase reporter | inhibition, % at 6.75 µM | 340,000 compounds, 0.99% hits;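 active = inhibition above the mean over all tested compounds plus 3 SD, cut at about 4.2% in these data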;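 also: 0% = DAX1-transfected cells with DMSO and 100% = empty-vector control cells with DMSO; inhibition shows as a rise in luminescence from relieved DAX1 repression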
AHR activator = AHR activators, primary screen, cell-based, luminescence, luciferase reporter, human; Aryl hydrocarbon receptor (Homo sapiens), P35869; activation, % at 5 µM; AHR-responsive luciferase reporter cells; AID 2796, 2010; 320,000 compounds, 2.5% hits; in the data active = activation above about 47%;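 also: 0% = vehicle wells and 100% = reference agonist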
Target sequence (P35869 whole entry, looked up): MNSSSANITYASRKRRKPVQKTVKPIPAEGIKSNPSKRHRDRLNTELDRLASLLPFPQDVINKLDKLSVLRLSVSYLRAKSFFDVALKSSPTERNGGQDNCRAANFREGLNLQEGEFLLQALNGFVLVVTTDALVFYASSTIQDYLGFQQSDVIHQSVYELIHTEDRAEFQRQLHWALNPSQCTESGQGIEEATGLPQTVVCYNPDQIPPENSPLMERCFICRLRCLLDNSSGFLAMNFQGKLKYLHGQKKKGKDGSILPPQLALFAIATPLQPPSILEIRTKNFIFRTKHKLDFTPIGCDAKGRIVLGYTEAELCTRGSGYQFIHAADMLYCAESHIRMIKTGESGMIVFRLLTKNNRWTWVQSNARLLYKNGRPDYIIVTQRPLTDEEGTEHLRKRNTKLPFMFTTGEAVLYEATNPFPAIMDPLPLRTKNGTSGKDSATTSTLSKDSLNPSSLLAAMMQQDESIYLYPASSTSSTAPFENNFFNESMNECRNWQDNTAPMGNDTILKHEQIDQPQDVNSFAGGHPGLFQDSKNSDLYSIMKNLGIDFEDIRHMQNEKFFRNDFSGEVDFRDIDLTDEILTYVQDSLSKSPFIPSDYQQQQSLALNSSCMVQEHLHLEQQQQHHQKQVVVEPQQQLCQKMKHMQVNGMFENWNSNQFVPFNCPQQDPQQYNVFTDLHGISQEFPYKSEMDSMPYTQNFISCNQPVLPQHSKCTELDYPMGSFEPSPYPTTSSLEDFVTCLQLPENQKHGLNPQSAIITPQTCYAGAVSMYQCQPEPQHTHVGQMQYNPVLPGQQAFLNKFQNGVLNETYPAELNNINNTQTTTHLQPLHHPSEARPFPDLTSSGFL
DAX1 inh confirm = DAX1 (NR0B1) inhibitors relieving SF-1 repression, confirmation, cell-based, luminescence, HEK293T, full-length DAX-1, SF-1 activated StAR promoter; 2,400 compounds, 87% hits; HEK293T StAR-promoter luciferase reporter, SF-1/DAX-1 repression; shares compounds with DAX1 inh-1; inhibition, % at 6.8 µM; AID 652134, 2013;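 active = inhibition above the average of every tested compound plus 3 SD, cut at about 3.8% in these data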;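 also: 0% = DAX-1 cells with DMSO and 100% = no DAX-1 control cells with DMSO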
SF1 AF2mut Luc = StAR reporter signal changes without DAX1, counter-screen for DAX1 inhibitor project, cell-based, luminescence, AF-2 mutant SF-1, transactivation. shares compounds with DAX1 inh-1. HEK293 StAR-luciferase, SF-1 AF2 mutant. inhibition, % at 6.8 µM. 2,400 compounds, 78% hits. AID 652136, 2013;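 active = inhibition above the mean of all tested compounds plus 3 SD, cut at about 3% in these data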;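 also: 0% = DAX-1 transfected cells with DMSO and 100% = cells without DAX-1 with DMSO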
* marks the source's active call; other numbers are inactive results; . = no result shown; ! = not confirmed by another sample. This is a sample that favours compounds with a hit; in the whole collection about 5.7% have one here.

SMILES	DAX1 inh-1	hgDAF12 agonist	ssDAF12 agonist	hcDAF12 agonist	DAX1 inh-2	AHR activator	DAX1 inh confirm	SF1 AF2mut Luc
CC[C@H](C)C(=O)O[C@H]1C[C@@H](C)C=C2C=C[C@H](C)[C@H](CC[C@@H]3C[C@@H](O)CC(=O)O3)[C@H]21	5.2*!	1.0	-1.0	-0.3	0.4	1.6	2.4	0.1
O=C(CSc1nnc(NC(=O)c2ccccc2F)s1)NCc1ccc(F)cc1	6.8*	6.8	-0.1	3.7	1.7	13.2	9.2*	3.7*
O=C(COc1ccc(F)cc1)Nc1ccc2c(c1)OCCO2	5.0*	10.2	-0.6	3.7	0.9	-3.7	4.2*	2.7
CC(C)(C)c1ccc(/C=N/NC(=S)Nc2cccnc2)cc1	.	.	.	.	.	33.8	.	.
O=C(O)c1c(Cl)c(Cl)c(Cl)c(Cl)c1C(=O)OCC1CCCO1 (stereo not drawn)	-1.2	-2.8	-0.1	-0.5	0.9	.	.	.
COc1ccc(NC(=O)C2=Cc3ccccc3OC2)cc1	8.0*	17.9*	1.2*	5.8*	-0.8	3.5	17.6*	8.2*
COc1ccccc1OCc1cc(C(=O)N(C)CCC2CCCCO2)no1 (stereo not drawn)	5.0*	10.7*	0.2	2.8	1.9	52.8*	7.1*	2.8
Nc1ccc(C(=O)OCc2nc3ccccc3s2)cc1	0.5	3.2	-0.5	0.5	-0.5	3.8	.	.
COc1cccc(OC(=O)c2cc3ccccc3oc2=O)c1	-0.4	1.4	-0.8	0.6	1.5	3.0	.	.
C[C@H]1[C@@H](Cc2cc(Cl)cc(Cl)c2)N(c2ccccc2)c2ccccc2CN1Cc1ccccc1	5.0*	4.1	-0.7	-0.2	.	.	-2.0	-1.1
CCOc1cc(/C=N/NC(=O)c2ccccn2)ccc1OC(=O)c1ccc(F)cc1	6.1*	8.9	-0.3	1.4	1.2	28.4	2.0	4.7*
CC1(C2CC2)NC(=O)N(CC(=O)N2CCN(c3ccccc3)CC2)C1=O (stereo not drawn)	6.7*	1.1	-0.6	0.0	0.0	-0.7	0.2	-0.1
COc1ccc(C(=O)N=c2sc3c(C)ccc(OC)c3n2C)cc1	4.8*	12.9*	0.4	5.0	3.8	56.2*	3.2	-3.7
O=C(COc1ccc(F)cc1)Nc1nccs1	7.5*	11.6*	0.8	5.5	1.6	7.0	10.8*	6.3*
O=C(CCNC(=O)C1CCN(S(=O)(=O)c2ccc(F)cc2)CC1)Nc1ccccc1	0.7	0.3	-0.9	-0.1	0.3	-0.6	.	.
CCc1cccc2c(C(=O)CN3C(=O)N(C)C4(CCCCC4)C3=O)c[nH]c12	7.9*	-5.7	-1.2	-3.1	-0.1	-1.2	10.5*	-1.2
CC(=O)N1CCN(C(=S)Nc2ccc(SC(F)F)cc2)CC1	-0.2	1.4	0.0	-2.2	0.0	0.2	.	.
Cc1ccn2cc(-c3ccc(NC(=O)c4ccco4)cc3)nc2c1	5.0*	11.4*	-0.2	2.4	-0.4	-4.1	10.6*	8.6*
CC(C)c1ccc(N(CC(=O)NC2CCCCC2)C(=O)CCC(=O)Nc2ccccn2)cc1	0.6	-0.9	-0.9	0.6	-0.7	-0.3	.	.
Cc1ccc(Oc2c(C(N)=O)cc([N+](=O)[O-])cc2[N+](=O)[O-])cc1	0.3	-2.9	-0.6	2.6	-0.9	2.2	.	.
O=C(CN1C(=O)c2ccccc2S1(=O)=O)NCCSCc1c(F)cccc1Cl	0.4	-1.7	-0.8	0.0	-0.5	-4.0	.	.
O=C(Nc1ncc([N+](=O)[O-])s1)c1ccco1	6.5*	8.1	0.7	4.3	1.0	5.1	5.7*	6.2*
O=C(Nc1ccc([N+](=O)[O-])cc1Cl)c1cc(Cl)ccc1O	6.7*	12.0*	0.4	5.4	1.3	13.4	-9.1	-11.9
C/C(=N\NC(=O)c1cccc(C)c1O)c1ccc(NC(=O)Cc2ccccc2)cc1	6.0*	9.6	0.2	6.5*	1.5	19.1	4.8*	3.8*
CCCC(=O)N1CCN(c2ccc(NC(=O)c3ccc(Br)o3)cc2)CC1	-0.3	-0.2	-0.9	-1.7	-0.2	-5.2	.	.
SMILES	DAX1 inh-1	hgDAF12 agonist	ssDAF12 agonist	hcDAF12 agonist	DAX1 inh-2	AHR activator	DAX1 inh confirm	SF1 AF2mut Luc
Cc1ccccc1C(=O)Nc1nnc(SCC(=O)NC2CC2)s1	7.4*	8.3	-0.3	4.2	2.3	22.8	6.1*	3.6*
CCOC(=O)Cc1csc(SCn2nnc3ccccc3c2=O)n1	-0.3	1.2	-1.3	1.4	1.1	1.6	.	.
O=C(O)c1cc(/C=C/c2ccc(N3CCOCC3)cc2)nc2ccccc12	5.5*	6.1	0.0	5.1	-2.5	-1.5	7.2*	2.2
COc1ccc(C(=O)Nc2nnc(SCC(=O)NC3CCCC3)s2)c(OC)c1	10.4*	10.9*	2.3*	2.8	1.1	8.4	8.4*	2.7
N#Cc1ccc2[nH]c(CO)c(-c3ccccc3)c2c1	-0.5	-0.3	-1.1	2.2	-0.3	46.0	.	.
Cc1cc(C)c(-c2csc(NC(=O)C3=COCCO3)n2)cc1C	1.8	3.1	-0.9	1.5	-0.8	13.9	.	.
Cc1ccc(C)c(NC(=O)CN(C)C(=O)c2cc3ccccc3oc2=O)c1	5.9*	6.3	-0.5	3.2	1.1	7.3	6.8*	5.6*
COCCNc1c(-c2cc3ccc(C)c(C)c3[nH]c2=O)nc2ccccn12	4.9*	10.4	-0.9	2.6	-0.1	11.6	6.1*	3.3*
Cc1noc(C(=O)N2CCN(c3ccccc3)CC2)c1Cl	-0.1	0.6	-1.0	3.0	0.1	6.0	.	.
O=C(NCCOc1ccc(Cl)cc1)c1ccc2c(c1)OCCO2	5.8*	6.3	-0.5	2.2	0.8	7.0	7.5*	5.4*
